Data on 90 compounds can be found in PubChem BioAssay AID1578 (Sanford-Burnham Center for Chemical Genomics, 2009).

Out of some 290,000 compounds screened, about 3,000 (1%) were called active. Rule as the data show it: active = inhibition mostly above about 36% (no sharp cut-off); inactive = mostly below about 34%. The list comes from a sample in which actives are over-represented; it also holds similar structures and randomly drawn compounds.

The assay can be described thus: inhibition of NOD1-driven NF-kB reporter – cell-based, luminescence, uHTS, primary screen (AID 1578).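 Also: HEK-293T reporter cells stimulated with the NOD1 agonist gamma-tri-DAP.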 Particulars: NOD1-driven NF-kB luciferase reporter cells, at 4 µM, hits give high values. (Reporter assays use an easily measured gene product as a stand-in for the process of interest.)
`CCc1ccc(CNC(=O)c2ccc(NC(=O)C3=CSCCO3)cc2)cc1`: the inhibition (commonly the change of the read-out against control, counted positive when it falls) is -44.5% (inactive).
Then `COc1ccc(C(=O)/C=C/c2cc(OC)c(O)c(OC)c2)c(F)c1`, with 93.6% (active).
As for `O=C(COC(=O)c1cccc(O)c1)NCc1ccc2c(c1)OCO2`, the inhibition is -14.3% (inactive).
Consider `Cc1ccc2[nH]c(=O)c3cc(C(=O)NC(C)C)sc3c2c1`, for which the inhibition was -4.6% (inactive).
Then `Cc1ccc(S(=O)(=O)c2nc(S(=O)(=O)c3ccccc3)sc2N2CCN(CCO)CC2)cc1`, with 18% (inactive); and `Cc1ccc(C2C(C=Nc3c(C)n(C)n(-c4ccccc4)c3=O)=C(c3ccccc3)Oc3ccccc32)cc1` (stereo not given), with 29.1% (inactive).
As to `CCOc1ccc(C(=O)CCN2CCCCC2)cc1`, the inhibition is 44% (inactive).
For the compound `O=C(Nc1nc2ccccc2[nH]1)c1ccccc1O`, the inhibition was 1.5% (inactive).
As to `O=C(CCNS(=O)(=O)c1c(Cl)cccc1Cl)OCC(=O)c1ccccc1`, the inhibition was 10.5% (inactive).
The figure for `COc1cccc(C(C)NC(=S)NCc2ccc(F)cc2)c1` (stereo not given) is 20.3% (inactive); for `O=C(Nc1nc(-c2ccccc2)c(-c2ccccc2)o1)c1ccc(F)cc1` it is 97.4% (active); for `O=C(c1cccc(F)c1)N1C2C=CC(C2)C1(C(F)(F)F)C(F)(F)F` (stereo not given) it is 23% (inactive).
Then `O=C1CC(c2ccc(F)cc2)c2cc3c(cc2N1)CCC3` (stereo not given), with 28.6% (inactive); and `CC(C)Cc1ccc(C(C)C(=N)N)cc1` (stereo not given), with 43% (active).
Then `CCOC(=O)c1c(C)[nH]c(C(=O)CN2C(=O)NC(C)(CC(C)C)C2=O)c1C` (stereo not given), with -30.4% (inactive); and `NC(=NCCCCCCN=C(N)/N=C(\N)Nc1ccc(Cl)cc1)/N=C(\N)Nc1ccc(Cl)cc1`, with 46.6% (active); and `O=S(=O)(Nc1cccc(S(=O)(=O)N2CCCCCC2)c1)c1ccccc1`, with -11.7% (inactive).
For the compound `CC12CCC(=O)N1C(C(=O)Nc1nnc(SCc3ccccc3F)s1)CS2` (stereo not given), the inhibition is -32.1% (inactive).
Then `O=C1N(c2ccccc2)C[C@@H]2C[C@@H](c3cccc4c3OCO4)N3CCC[C@@]123`, with -27.6% (inactive); and `Cc1ccccc1Cn1nc(C)c(NC(=O)/C=C/c2cnn(C)c2C)c1C`, with -19.1% (inactive).
For `COc1ccc(/C(N)=N/OC(=O)c2cccs2)cc1OC`, the inhibition was -61.8% (inactive).
Then `NCCc1nnc(SCC(=O)Nc2ccc(Br)cc2)o1`, with -15.9% (inactive).
Then `Oc1[nH]c(=S)sc1C=C1N=c2ccccc2=N1`, with -5.9% (inactive); and `CCCN1C(=O)/C(=C/c2ccc3c(c2)OCO3)NC1=S`, with -29.7% (inactive); and `COc1ccc(OC)c(/C=C/C(=O)N2C(=O)c3cccc(N)c3C2=O)c1`, with 88.6% (active).
As for `CCOc1ccc(C(=O)COC(C)=O)cc1`, the inhibition is 3.9% (inactive).
The figure for `CCOC(=O)N1CCN(Cc2cc(Cl)c3cccnc3c2O)CC1` is -1.5% (inactive); for `CC(C)C(=O)OC/C(O)=C(\C#N)c1nc2ccccc2[nH]1` it is 0.8% (inactive); for `O=C(O)c1ccc(N=Nc2c(-c3ccccc3)[nH]oc2=O)cc1` it is -2.7% (inactive).
`CN(C)C(CNC(=O)/C=C/c1cccc(Cl)c1)c1ccccc1` (stereo not given): the inhibition was -22.7% (inactive).
For `COc1ccc(Cn2c(/C=C/c3ccccc3)nc3ccccc32)cc1`, the inhibition was -65.7% (inactive).
The figure for `CCCCC(=O)Nc1cccc(-c2cn3ccccc3n2)c1` is -43.7% (inactive); for `COc1ccc(CNc2ccc(S(N)(=O)=O)cc2)cc1` it is 2.2% (inactive).
Turning to `CN1CCN(c2ccc(-c3ccnn3C(=O)Nc3cccc(C(F)(F)F)c3)cc2)CC1`, the inhibition is 19.1% (inactive).
Consider `Cc1ccc(C(C)C)c(OCC(=O)Nc2cccc(S(=O)(=O)NC3=NCCCCC3)c2)c1`, for which the inhibition is 53.3% (active).
With `COC(=O)Cc1csc(NC(=O)CSc2nnc3ccccn23)n1`, the inhibition is -22.5% (inactive).
Then `COc1cc(NC(=O)c2cnn3c(C(F)F)cc(C4CC4)nc23)c(OC)cc1Cl`, with -21.7% (inactive).
Consider `CC(C)N(c1ccccc1)c1ccc(NC(=S)NCCN(C)C)cc1`, for which the inhibition was -23.3% (inactive).
For `Cc1ccc(N2CC(C(=O)NC3CC3)CC2=O)cc1` (stereo not given), the inhibition is 17.9% (inactive).
As to `CCN(CC)S(=O)(=O)N1CCC(C(=O)NCc2ccco2)CC1`, the inhibition was 22% (inactive).
As for `COc1ccc(C(=O)/C=C/C(=O)N(CC(=O)NC2CCCCC2)CC2CCCO2)c(O)c1` (stereo not given), the inhibition was 68.4% (active).
`O=C(Cc1cccc2ccccc12)N/N=C/c1ccc(Sc2cccc3cccnc23)o1`: the inhibition was 61.9% (inactive).
The figure for `CC(C)[C@H](N)c1nnc(SCc2ccc(Cl)cc2)o1` is -4.6% (inactive).
Consider `COc1cc2[nH]c(=S)nc(NCc3ccc(Cl)cc3)c2cc1OC`, for which the inhibition is -8.3% (inactive).
The figure for `CC1CN(Cc2nc3c(c(=O)[nH]c(=O)n3C)n2CCN2CCOCC2)CC(C)O1` (stereo not given) is 7.3% (inactive).
The figure for `CC(C)c1cc(NC(=O)CCl)on1` is 41.7% (active); for `Cc1cccc(-n2ncc3c(N(C)C4CCCCC4)ncnc32)c1` it is 27.6% (inactive); for `Cc1ccc(C2=C(O)c3ccccc3C(=O)C2=O)cc1` it is -31.4% (inactive).
Then `CCOc1ccc(NC(=O)CN(C)c2nnnn2-c2ccccc2)cc1OCC`, with 39% (inactive); and `COc1ccc(CCNC(=O)C/C(C)=N/NC(=O)c2ccc(N)cc2)cc1OC`, with -10.1% (inactive).
Consider `COc1ccc(OC)c(C(=O)NC(CC(N)=O)c2ccc(NCCOc3ccccc3)c([N+](=O)[O-])c2)c1` (stereo not given), for which the inhibition is -4% (inactive).
The figure for `CC1(C)Cc2c(sc3c2c(=N)n(Cc2ccco2)c(=O)n3CC(=O)Nc2ccc(Cl)cc2)CO1` is 1% (inactive).
Then `Cc1ccccc1N1CCN(C(=O)c2ccccc2NC(=O)C2CC=CCC2C(=O)O)CC1` (stereo not given), with -15.8% (inactive); and `CCCc1nc2ccc(N)cc2c(=O)n1Cc1ccccc1Cl`, with -43.9% (inactive); and `CCn1c2ccccc2c2cc(/C=N/NC(=O)c3cc(O)cc(O)c3)ccc21`, with 58.8% (active).
Then `COc1ccccc1CC(=O)NC1CC1`, with -10.2% (inactive); and `O=C(Nc1nc2ccc(F)cc2s1)c1cccs1`, with -59.7% (inactive); and `Cn1c(=O)c2c(nc(SCc3ccccc3F)n2C)n(C)c1=O`, with 24% (inactive).
`CC1CN(S(=O)(=O)c2ccccc2)CC(C)O1` (stereo not given): the inhibition is -8.4% (inactive).
The figure for `CCCCNC(=O)N1CCN(c2ccccc2OC)CC1` is -17.5% (inactive); for `N#Cc1c(-c2ccccc2)cc(-c2ccccc2)nc1SCc1nnc(-c2ccccc2)o1` it is 12.9% (inactive); for `Cc1cc(/C=C2/C(=O)NN(c3ccccc3)C2=O)c(C)n1-c1cccc(O)c1` it is -15.4% (inactive).
The figure for `COC(=O)c1cn(-c2ccccc2)nc1-c1ccc(OC)cc1` is 47.5% (active); for `CCOC(=O)C1(Cc2ccccc2C)CCCN(C(=O)c2ccnn2C)C1` (stereo not given) it is -17.1% (inactive); for `O=C(Nc1cccc(S(=O)(=O)Nc2ccccc2F)c1)c1ccc2ccccc2n1` it is 33.7% (inactive).
The figure for `CCN(CC)C(=O)CSc1nc2ccccc2c(=O)n1OC(C)C` is 8% (inactive); for `CCC1CCCCN1C(=O)CCCc1ccccc1` (stereo not given) it is -21% (inactive).
With `CC(C)CCNC(=O)c1ccc2c(SCC(=O)O)c3c(nc2c1)CCCC3`, the inhibition was -29.5% (inactive).
Then `O=C(COc1ccccc1)Nc1nc(-c2ccc(S(=O)(=O)N3CCOCC3)cc2)cs1`, with 3.4% (inactive).
The figure for `COc1cccc(C2CC(c3cccs3)=NN2S(C)(=O)=O)c1OC` (stereo not given) is -30.3% (inactive); for `CN(Cc1ccccc1)C(=O)c1ccccc1NC(=O)c1ccccc1` it is -20.6% (inactive).
Consider `COc1ccc(CCNC(=O)CSc2nc3c(c(=O)n(C)c(=O)n3C)n2C)cc1OC`, for which the inhibition is -28.4% (inactive).
For the compound `O=C(O)c1cc(N/N=C/c2ccc3c(c2)OCO3)ccc1Cl`, the inhibition is -59.6% (inactive).
Take `O=C(Oc1ccccc1C(=O)Nc1ccccc1)c1ccc(Br)c([N+](=O)[O-])c1`: the inhibition is -30.7% (inactive).
Take `CCCOc1ccc(/C=C/C(=O)Nc2ccc([N+](=O)[O-])cc2)cc1`: the inhibition is 76.6% (active).
Turning to `Cn1c(N2CCC(C(N)=O)CC2)nc2c1c(=O)n(Cc1ccc(Cl)cc1)c(=O)n2C`, the inhibition is -1.5% (inactive).
Then `O=C(NCCc1c[nH]c2ccccc12)c1ccc([N+](=O)[O-])cc1`, with -37.7% (inactive); and `CC(C)C[C@@H](N)c1nnc(SCC(=O)c2ccc(Cl)cc2)o1`, with -21.8% (inactive); and `CCCOc1ccc(/C=N/Nc2ccccc2[N+](=O)[O-])c(O)c1`, with 55.7% (inactive).
The figure for `COCCNC(=O)CCCCCN1C(=O)CCC1=O` is 48.6% (active); for `CC(=O)Nc1ccc(NC(=O)c2nc(S(=O)(=O)Cc3cccc(C)c3)ncc2Cl)cc1` it is 8.3% (inactive); for `Cc1ccc(C(=O)NC2CC3CCCC(C2)N3Cc2ccccc2)cc1` (stereo not given) it is 59% (active).
The figure for `C=C1C(C(=O)Nc2ccc(F)cc2)C1C(=O)Nc1ccc(F)cc1` (stereo not given) is 3.1% (inactive); for `COc1ccc(C)cc1N(C(=O)c1ccc(C#N)cc1)C1=NC(C)(C)CS1` it is -8.3% (inactive); for `Cc1ccc(CN(C(=O)c2ccc([N+](=O)[O-])cc2)C2CCS(=O)(=O)C2)o1` (stereo not given) it is -50% (inactive).
As for `Cc1ccccc1-c1ccc(=O)n(CC(=O)Nc2ccc(-n3cnnn3)cc2)n1`, the inhibition is -5.3% (inactive).
Then `Cc1cccc(Nc2nc(N)nc(CN3CCC(C)CC3)n2)c1C`, with -38.2% (inactive).
Consider `NCCN1C(=O)S/C(=C\c2ccc3c(c2)OCO3)C1=O`, for which the inhibition is 27.3% (active).
The figure for `O=C1CCC(C(=O)Nc2cccc3ccccc23)N1` (stereo not given) is 8.1% (inactive); for `CC(=O)Nc1nnc(CSCc2ccccc2F)s1` it is -5.5% (inactive).
